Values joined by “and” are separate entries in the source; they are usually repeats but may differ in a detail not shown here. Equal entries are not always repeated. Records with an inconclusive call do not appear. Some compounds were tested as several samples or in several runs, with calls that do not always agree. Active and inactive are the calls of the source. Unless noted, the call rests on the fitted dose curve.
Experiments:
[1] = Nuclear factor erythroid 2-related factor 2/antioxidant responsive element (Nrf2/ARE) small molecule agonists: qHTS cell viability counter screen in human keratinocytes (AID 1919968; active means well fitted curve in the direction sought with a large enough effect in the repeat runs; an effect the other way counts as inactive or inconclusive; further: nearly all actives have a fitted effect of over 55% in size)
Summary of the method: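 Stably transfected HaCaT (KeratinoSens), 1,500/well. Test agents in DMSO were applied for 23 h, 37 C/5% CO2. CellTiter-Fluor was incubated 1 h before the fluorescence read.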

[2] = Nuclear factor erythroid 2-related factor 2/antioxidant responsive element (Nrf2/ARE) small molecule agonists: luciferase reporter gene qHTS assay in human keratinocytes (AID 1919969); further: nearly all actives have a fitted effect of over 35% in size; further: potency means the concentration at half of the fitted maximal effect
[3] = molecular target: Gonadotropin-releasing hormone receptor (Homo sapiens) (UniProt P30968); assay: Human gonadotropin-releasing hormone receptor (GnRHR) small molecule agonists, calcium flux assay in GnRHR-HEK293 cells (AID 1920063); further: nearly all actives have a fitted effect of over 35% in size
Chain of Gonadotropin-releasing hormone receptor (Homo sapiens) (P30968 whole entry, looked up): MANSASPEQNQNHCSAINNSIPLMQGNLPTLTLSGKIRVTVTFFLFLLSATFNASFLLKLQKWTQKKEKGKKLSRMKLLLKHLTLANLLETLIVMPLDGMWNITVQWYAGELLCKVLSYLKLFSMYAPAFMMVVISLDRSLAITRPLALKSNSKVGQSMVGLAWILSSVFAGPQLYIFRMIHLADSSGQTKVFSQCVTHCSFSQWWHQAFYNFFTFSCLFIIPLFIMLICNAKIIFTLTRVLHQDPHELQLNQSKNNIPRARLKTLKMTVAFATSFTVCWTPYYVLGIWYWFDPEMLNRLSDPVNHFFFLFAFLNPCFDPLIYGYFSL
Summary of the method: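 Stable human GnRHR HEK293 line. 18 h plating, then calcium dye for 1 h at 37 C. Agonist-mode compound addition from DMSO stocks; fluorescence monitored 3 min.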

[4] = molecular target: KiSS-1 receptor (Homo sapiens) (UniProt Q969F8); assay: Human kisspeptin (KISS1R) small molecule agonists, calcium flux assay in KISS1R-HEK293 cells (AID 1920064; active means well fitted curve in the direction sought with a large enough effect in the repeat runs; an effect the other way counts as inactive or inconclusive)
Chain of KiSS-1 receptor (Homo sapiens) (Q969F8 whole entry, looked up): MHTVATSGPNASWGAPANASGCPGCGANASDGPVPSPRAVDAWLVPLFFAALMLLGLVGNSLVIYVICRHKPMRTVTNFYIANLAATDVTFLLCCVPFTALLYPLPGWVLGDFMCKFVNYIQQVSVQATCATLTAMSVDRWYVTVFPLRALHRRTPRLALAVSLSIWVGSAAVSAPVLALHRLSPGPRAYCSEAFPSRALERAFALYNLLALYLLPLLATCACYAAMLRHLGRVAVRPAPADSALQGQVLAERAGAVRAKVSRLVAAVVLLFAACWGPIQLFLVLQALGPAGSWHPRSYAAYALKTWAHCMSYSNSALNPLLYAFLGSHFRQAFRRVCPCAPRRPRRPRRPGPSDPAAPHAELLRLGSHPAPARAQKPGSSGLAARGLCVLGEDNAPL
Summary of the method: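 After overnight (18 h) culture at 37 C/5% CO2, human KISS1R-HEK293 cells received calcium dye for 1 h, then test compound; emission at 540 nm (excitation 480 nm) was tracked for 3 min.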

[5] = G protein-coupled receptor (GPCR) small molecule agonists, calcium flux assay: HEK293 wild type cell line counter screen (AID 1920065)
Summary of the method: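 Following 18 h incubation at 37 C/5% CO2, plates got calcium dye for 1 h; compounds, ATP or DMSO were then pinned in and fluorescence followed kinetically (480/540 nm).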

[6] = p53 small molecule agonists, cell-based qHTS assay with human liver microsomes (AID 1963577)
Summary of the method: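 Cells carrying a p53-responsive bla reporter were rested 5 h (37 C, 5% CO2) before compound transfer. Human liver microsomes plus NADPH, 0.5 mg/mL final apiece, supplied metabolism during the 16 h 37 C exposure.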

[7] = p53 small molecule agonists, cell-based qHTS assay with rat liver microsomes (AID 1963578)
Summary of the method: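 Fluorescence from a beta-lactamase reporter under a p53 response element was measured after cells had been incubated 16 h at 37 C with test compound and rat liver microsomes plus NADPH (0.5 mg/mL final each).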

[8] = p53 small molecule agonists, cell-based qHTS assay with human liver microsomes: qHTS cell viability counter screen (AID 1963579); further: nearly all actives have a fitted effect of over 45% in size
Summary of the method: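 Seed p53RE-bla cells at 4,000 per well; incubate 5 h at 37 C; add compound, human liver microsomes and NADPH; incubate 16 h at 37 C; add CellTiter-Glo; after 30 min at room temperature, read luminescence.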

[9] = p53 small molecule agonists, cell-based qHTS assay with rat liver microsomes: qHTS cell viability counter screen (AID 1963580); further: nearly all actives have a fitted effect of over 45% in size
Summary of the method: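 Counter screen for cytotoxicity under metabolic activation: rat liver microsomes and NADPH, 0.5 mg/mL final each, added with compounds to p53RE-bla HCT-116 cells; 16 h at 37 C, then ATP luminescence read.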

[10] = p53 small molecule agonists, cell-based qHTS assay: qHTS cell viability counter screen (AID 1963581); further: nearly all actives have a fitted effect of over 45% in size; further: potency means the concentration at half of the fitted maximal effect
Summary of the method: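 qHTS counter screen: 16 h compound exposure at 37 C of p53RE-bla HCT-116 cells (4,000 per well, seeded 5 h prior), cell viability by ATP luminescence.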

[11] = p53 small molecule agonists, cell-based qHTS assay (AID 1963582; active means well fitted activation curve with a large enough effect in the signal ratio in the repeat runs, not every such curve was filed as active; the % refers to the signal ratio)
Summary of the method: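 Measured: fluorescence from cleaved LiveBLAzer substrate. System: p53RE-bla cells, 16 h compound treatment at 37 C, 2 h substrate step at room temperature.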

[12] = molecular target: 5-hydroxytryptamine receptor 2A (Homo sapiens) (UniProt P28223); assay: 5-hydroxytryptamine receptor 2A (HTR2A) small molecule antagonists, cell-based qHTS assay (AID 1963586); further: nearly all actives have a fitted effect of over 45% in size
Chain of 5-hydroxytryptamine receptor 2A (Homo sapiens) (P28223 whole entry, looked up): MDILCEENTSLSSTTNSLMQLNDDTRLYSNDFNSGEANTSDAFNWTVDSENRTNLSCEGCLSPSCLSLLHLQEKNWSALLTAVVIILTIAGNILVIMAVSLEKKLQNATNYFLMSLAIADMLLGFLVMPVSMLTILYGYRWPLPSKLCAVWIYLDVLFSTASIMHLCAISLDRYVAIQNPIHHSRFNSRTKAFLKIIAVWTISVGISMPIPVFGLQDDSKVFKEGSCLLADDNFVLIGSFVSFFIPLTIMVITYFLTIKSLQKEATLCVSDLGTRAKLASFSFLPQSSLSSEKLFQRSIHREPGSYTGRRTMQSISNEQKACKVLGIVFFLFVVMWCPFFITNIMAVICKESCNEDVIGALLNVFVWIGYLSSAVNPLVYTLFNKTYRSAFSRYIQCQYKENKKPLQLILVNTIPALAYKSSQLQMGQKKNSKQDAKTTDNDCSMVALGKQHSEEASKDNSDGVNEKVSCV
Summary of the method: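 CHO cells stably expressing human HTR2A were plated for 18 h at 37 C, then loaded with calcium dye for 1 h. Compounds were preincubated 5 min at room temperature before DOI (4 nM solution) was added. Kinetic fluorescence was read for 3 min.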

[13] = molecular target: 5-hydroxytryptamine receptor 2A (Homo sapiens) (UniProt P28223); assay: 5-hydroxytryptamine receptor 2A (HTR2A) small molecule agonists, cell-based qHTS assay (AID 1963587); further: nearly all actives have a fitted effect of over 30% in size
Summary of the method: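 HTR2A-CHO cells, plated 18 h at 37 C/5% CO2, dye-loaded 1 h at 37 C; compounds in DMSO added by pin tool (agonist mode). Intracellular calcium flux read as kinetic fluorescence on FDSS over 2 min at 1 s intervals.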

[14] = molecular target: Muscarinic acetylcholine receptor M1 (Homo sapiens) (UniProt P11229); assay: Cholinergic receptor muscarinic 1 (CHRM1) small molecule antagonists, cell-based qHTS assay (AID 1963588); further: nearly all actives have a fitted effect of over 40% in size
Chain of Muscarinic acetylcholine receptor M1 (Homo sapiens) (P11229 whole entry, looked up): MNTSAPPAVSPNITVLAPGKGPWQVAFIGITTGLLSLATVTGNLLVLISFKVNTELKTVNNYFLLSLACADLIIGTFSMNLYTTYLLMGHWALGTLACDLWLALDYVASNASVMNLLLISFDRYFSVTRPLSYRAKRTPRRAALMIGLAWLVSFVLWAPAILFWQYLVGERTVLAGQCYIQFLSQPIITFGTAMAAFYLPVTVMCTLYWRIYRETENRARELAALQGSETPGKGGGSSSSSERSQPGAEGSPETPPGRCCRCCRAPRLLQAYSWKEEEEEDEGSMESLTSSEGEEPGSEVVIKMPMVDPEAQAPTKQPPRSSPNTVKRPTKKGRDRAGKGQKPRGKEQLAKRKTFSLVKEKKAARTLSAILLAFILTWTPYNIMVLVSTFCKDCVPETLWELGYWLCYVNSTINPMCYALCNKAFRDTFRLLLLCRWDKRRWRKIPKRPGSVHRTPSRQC
Summary of the method: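 Compounds were tested at 15 concentrations in three independent runs. Dye-loaded CHRM1-CHO cells were exposed 5 min at room temperature before stimulation by acetylcholine added at 50nM. Intracellular calcium was read kinetically on FDSS for 3 min.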

[15] = molecular target: Muscarinic acetylcholine receptor M1 (Homo sapiens) (UniProt P11229); assay: Cholinergic receptor muscarinic 1 (CHRM1) small molecule agonists, cell-based qHTS assay (AID 1963589); further: nearly all actives have a fitted effect of over 35% in size
Summary of the method: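 Kinetic fluorescence (1 s intervals) of calcium-sensitive dye in human M1 CHO cells after compound addition; cells pre-incubated 18 h at 37 C/5% CO2 and dye-loaded 1 h.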

[16] = cAMP Responsive Elements (CRE) small molecule agonists, cell-based qHTS assay (AID 1963590)
Summary of the method: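 Test agents in DMSO were incubated 3 h at 37 C/5% CO2 with CRE-bla HEK 293T cells seeded 18 h earlier; LiveBLAzer B/G FRET substrate was added and read after 2 h at room temperature.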

[17] = cAMP Responsive Elements (CRE) small molecule antagonists, cell-based qHTS assay (AID 1963591; active means well fitted inhibition curve with a large enough effect in the signal ratio in the repeat runs, not every such curve was filed as active; the % refers to the signal ratio)
Summary of the method: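 Reporter line CRE-bla HEK 293T in dialyzed-FBS DMEM; cells preincubated 18 h, treated 3 h with compound plus NKH477 (0.25 uM final); LiveBLAzer FRET, 2 h RT.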

[18] = molecular target: Beta-2 adrenergic receptor (Homo sapiens) (UniProt P07550); assay: Adrenergic beta2 receptor (ADRB2) small molecule antagonists, cell-based qHTS assay (AID 1963592); further: series mostly up to about 92 µM; nearly all actives have a fitted effect of over 50% in size
Chain of Beta-2 adrenergic receptor (Homo sapiens) (P07550 whole entry, looked up): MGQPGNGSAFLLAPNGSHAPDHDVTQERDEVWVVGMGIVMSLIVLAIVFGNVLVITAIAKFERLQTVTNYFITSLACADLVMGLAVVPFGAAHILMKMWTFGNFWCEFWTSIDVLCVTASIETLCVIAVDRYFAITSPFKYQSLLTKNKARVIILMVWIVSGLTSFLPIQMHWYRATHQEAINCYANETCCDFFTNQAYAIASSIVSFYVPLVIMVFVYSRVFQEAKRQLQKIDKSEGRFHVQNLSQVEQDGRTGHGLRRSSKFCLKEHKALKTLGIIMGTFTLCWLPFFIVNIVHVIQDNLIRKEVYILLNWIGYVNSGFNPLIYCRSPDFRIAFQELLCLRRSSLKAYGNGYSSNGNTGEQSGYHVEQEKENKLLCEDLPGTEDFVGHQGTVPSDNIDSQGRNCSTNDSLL
Summary of the method: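 Assay format: CHO-ADRB2 cells, 18-20hr seeding at 37C/5% CO2, then compound plus 1nM isoproterenol agonist mix for 0.5hr RT. Homogeneous time-resolved fluorescence cAMP detection after 1hr, expressed as 665/615 nm ratio.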

[19] = molecular target: Beta-2 adrenergic receptor (Homo sapiens) (UniProt P07550); assay: Adrenergic beta2 receptor (ADRB2) small molecule agonists, cell-based qHTS assay (AID 1963593);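 further: CHO cells stably overexpressing human ADRB2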
Summary of the method: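 CHO cells stably over-expressing ADRB2 were plated overnight at 37C, then dosed with compounds plus a stimulation mix containing 100uM IBMX and 25uM Ro-20-1724 for 0.5hr at room temperature. cAMP was measured by HTRF competition, 1hr.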

[20] = molecular target: D(2) dopamine receptor (Homo sapiens) (UniProt P14416); assay: Dopamine D2 receptor (DRD2) small molecule agonists, cell-based qHTS assay (AID 1963594); further: nearly all actives have a fitted effect of over 35% in size
Chain of D(2) dopamine receptor (Homo sapiens) (P14416 whole entry, looked up): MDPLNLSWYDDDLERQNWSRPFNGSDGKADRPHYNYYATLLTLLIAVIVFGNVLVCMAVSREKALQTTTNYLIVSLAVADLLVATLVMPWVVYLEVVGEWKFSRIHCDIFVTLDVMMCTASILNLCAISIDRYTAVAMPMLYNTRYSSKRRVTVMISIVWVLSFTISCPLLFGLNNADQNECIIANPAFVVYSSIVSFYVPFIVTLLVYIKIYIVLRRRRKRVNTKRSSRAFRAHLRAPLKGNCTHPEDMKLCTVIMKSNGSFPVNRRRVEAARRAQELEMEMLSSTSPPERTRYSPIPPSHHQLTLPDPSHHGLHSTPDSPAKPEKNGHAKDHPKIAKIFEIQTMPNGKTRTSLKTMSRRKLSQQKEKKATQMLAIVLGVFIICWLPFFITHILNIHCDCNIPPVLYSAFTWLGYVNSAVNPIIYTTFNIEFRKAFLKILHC
Summary of the method: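 HEK293 cells stably expressing DRD2 were cultured 24 h at 37 C, then given Ro20-1724 (0.1 mM final) and compounds for 10 min at room temperature. NKH477 (200nM) was then added for 30 min. cAMP was read by HTRF.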

Measured: Potency

CC1=CC(C)C(C=O)CC1 (stereo not given)
inactive: [1] | [2] | [3] | [4] | [5] | [6] | [7] | [8] | [9] | [10] | [11] | [12] | [13] | [14] | [15] | [16] | [17] | [18] | [19] | [20]

CCO[Si](C)(OCC)OCC
inactive: [1] | [2] | [3] | [4] | [5] | [6] | [7] | [8] | [9] | [10] | [11] | [12] | [13] | [14] | [15] | [16] | [17] | [18] | [19] | [20]

CC(C)(C)OC=O
inactive: [1] | [2] | [3] | [4] | [5] | [6] | [7] | [8] | [9] | [10] | [11] | [12] | [13] | [14] | [15] | [16] | [17] | [18] | [19] | [20]

COc1ccc(Br)c(C)c1
inactive: [1] | [2] | [3] | [4] | [5] | [6] | [7] | [8] | [9] | [10] | [11] | [12] | [13] | [14] | [15] | [16] | [17] | [18] | [19] | [20]

CNC1(C)C2CCC(C2)C1(C)C (stereo not given)
inactive: [1] | [2] | [3] | [4] | [5] | [6] | [7] | [8] | [9] | [10] | [11] | [12] | [13] | [14] | [15] | [16] | [17] | [18] | [19] | [20]

Nc1cc([N+](=O)[O-])ccc1O
inactive: [1] | [2] | [3] | [4] | [5] | [6] | [7] | [8] | [9] | [11] | [12] | [13] | [14] | [15] | [16] | [17] | [18] | [19] | [20]
inactive and 362 nM (active): [10]

CCCCc1ncc(/C=C(\Cc2cccs2)C(=O)O)n1Cc1ccc(C(=O)O)cc1
inactive: [1] | [2] | [3] | [4] | [5] | [6] | [7] | [8] | [9] | [10] | [11] | [12] | [13] | [14] | [15] | [16] | [17] | [18] | [19] | [20]

C=CC(=O)OCCOC(=O)C=C
active: [2] 68.6 µM
inactive: [1] | [3] | [4] | [5] | [6] | [7] | [8] | [9] | [10] | [11] | [12] | [13] | [14] | [15] | [16] | [17] | [18] | [19] | [20]

CCC(=O)c1ccc(O)cc1
inactive: [1] | [2] | [3] | [4] | [5] | [6] | [7] | [8] | [9] | [10] | [11] | [12] | [13] | [14] | [15] | [16] | [17] | [18] | [19] | [20]

CC1CCc2nccnc21 (stereo not given)
inactive: [1] | [2] | [3] | [4] | [5] | [6] | [7] | [8] | [9] | [10] | [11] | [12] | [13] | [14] | [15] | [16] | [17] | [18] | [19] | [20]

C[C@@H](O)[C@H]1C(=O)N2C(C(=O)O)=C([C@H]3CCCO3)S[C@H]12
inactive: [1] | [2] | [3] | [4] | [5] | [6] | [7] | [8] | [9] | [10] | [11] | [12] | [13] | [14] | [15] | [16] | [17] | [18] | [19] | [20]

CC1=C(C=O)C(C)(C)CC=C1
inactive: [1] | [2] | [3] | [4] | [5] | [6] | [7] | [8] | [9] | [10] | [11] | [12] | [13] | [14] | [15] | [16] | [17] | [18] | [19] | [20]

C=C1[C@H]2CC[C@@H]3[C@H]2C(C)(C)CCC[C@]13C
inactive: [1] | [2] | [3] | [4] | [5] | [6] | [7] | [8] | [9] | [10] | [11] | [12] | [13] | [14] | [15] | [16] | [17] | [18] | [19] | [20]
